Results: PubChem BioAssay AID463190 (Sanford-Burnham Center for Chemical Genomics, 2010)
Out of some 330,000 compounds screened, about 7,300 (2.2%) were called active. This is one part of a sample in which actives are shown more often than they occur. Unmarked numbers belong to inactive results.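 How the source made its calls: active means inhibition of at least 40%; inactive means the rest.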

Assay: growth inhibition of tim10-1 ts yeast – luminescence, uHTS, primary screen (AID 463190);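 further: mutant grown at 25 °C; 0% = DMSO wells with yeast and 100% = wells holding no yeast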
Conditions: S. cerevisiae tim10-1 ts strain growth, BacTiter-Glo, 24 h; at 20 µM; active compounds read high

| SMILES | inhibition |
| --- | --- |
| Cc1ccc(N2CC(C(=O)N3CCC4(CC3)CC(=O)c3ccccc3O4)CC2=O)cc1C (stereo not drawn) | 1.3% |
| Cc1ccc(CC(=O)Nc2ccc(OC(F)F)c(Cl)c2)cc1C | 15.6% |
| Cc1ccc(Oc2nc(-c3ccccn3)nc3ccccc23)cc1 | 44.9% (active) |
| COc1ccc(CCNCc2c(-c3ccccc3)n(C)c3ccccc23)cc1 | 40.2% (active) |
| COc1cccc(Cn2cnc3c([N+](=O)[O-])c(C)c(C)cc32)c1 | 41% (active) |
| C=CCOc1ccc(/C=N/n2cncn2)cc1OC | 6.25% |
| Cn1cc(/C=C/C(=O)N2CCCC(C(=O)c3ccc(C(F)(F)F)cc3)C2)cn1 (stereo not drawn) | 24.9% |
| O=C(Nc1cccc(Cl)c1)c1cc(S(=O)(=O)N2CCCCC2)c[nH]1 | -3.59% |
| COc1ccc(C(=O)c2c3ccc([N+](=O)[O-])cc3[n+]([O-])n2CCCN)cc1 | 1.86% |
| COc1cccc(CNS(=O)(=O)c2cc3c(cc2C)n(C)c(=O)c(=O)n3C)c1 | 8.44% |
| C=CCNc1nc(C)nc(OC)n1 | 7.31% |
| C=CCNC(=O)CC12CC3CC(C1)CC(CC(=O)NCC=C)(C3)C2 | 9.8% |
| COc1ccc(NCc2nnc(SCc3ccccc3)n2-c2ccc(OC)cc2)cc1 | 49.4% (active) |
| Cc1ccccc1C1=N/C(=C/c2cccnc2)C(=O)O1 | 31.3% |
| Cc1occc1-c1nnc(SCC(=O)NC2(C#N)CCCC2)n1C | -2.1% |
| COc1ccc(Cc2nnc(SCC(=O)Nc3ccc(C)c(C)c3)o2)cc1OC | 7.89% |
| CCOC(=O)c1csc(CCNC(=O)c2oc3c(Cl)cc(C)cc3c2C)n1 | 19.2% |
| COc1cc(C(c2c(NC(=O)c3ccco3)sc(C)c2C)N2CCOCC2)cc(OC)c1OC (stereo not drawn) | 20.7% |
| Cc1ccc2nc(-c3ccc(Br)cc3)cn2c1 | -3.32% |
| Cc1ccccc1Nc1nnc(SCC(=O)c2cc3ccccc3o2)s1 | 43.5% (active) |
| CN(C)S(=O)(=O)c1ccc(C(=O)NCC2(N3CCOCC3)CCCCC2)cc1 | -9.36% |
| Cc1onc(-c2ccccc2Cl)c1C(=O)N(Cc1ccc(N(C)C)cc1)C(C)C | 23.4% |
| COc1ccc(CNC(=O)CCn2cccc2)cc1 | 9.29% |
| COC1=C(N2CCOCC2)C(=O)c2ccccc2C1=O | 9.96% |

| SMILES | inhibition |
| --- | --- |
| CC1CN(C(=O)c2ccc([N+](=O)[O-])s2)CC(C)O1 (stereo not drawn) | 17.2% |
| CCN1CCN(c2nc(Nc3cccc(F)c3)nc(N)c2[N+](=O)[O-])CC1 | 9.58% |
| CCOC(=O)c1[nH]cnc1C(=O)Nc1ccccc1C | 11.6% |
| O=C(/C=C/c1ccc(Cl)cc1Cl)c1cccnc1 | 25% |
| O=C1OC(/C=C/c2ccccc2)=NC/1=C/c1ccco1 | 45.5% (active) |
| COc1cc(SC)ccc1C(=O)NNC(=O)C1COc2ccccc2O1 (stereo not drawn) | 5.41% |
| O=S(=O)(Nc1ccc2[nH]ncc2c1)c1ccccc1Cl | 6% |
| CCN(CC)c1ccc(C(=O)NNC(=O)CCc2nc3ccccc3c(=O)[nH]2)cc1 | 10.1% |
| Cc1onc(-c2ccccc2)c1C(=O)NNC(=S)NC(=O)c1ccc(F)cc1 | 29.6% |
| COc1ccnc(Oc2ccccc2)n1 | -10.3% |
| COc1ccc(C(=O)NC2(C(F)(F)F)NC(=O)N(CCCc3ccccc3)C2=O)c(OC)c1OC (stereo not drawn) | 22.9% |
| O=C(NC(Nc1nc2ccc([N+](=O)[O-])cc2s1)(C(F)(F)F)C(F)(F)F)c1ccccc1 | 85.4% (active) |
| CN(C)c1ccc(/C=C/C(=O)c2ccc(O)cc2)cc1[N+](=O)[O-] | 15.8% |
| CN(C)C(=O)c1ccc2c(c1)C1C3CCC(C3)C1C(c1ccccc1)N2 (stereo not drawn) | 46% (active) |
| CCc1ccc(CN(C)C(C)C(=O)Nc2ccc(S(=O)(=O)N3CCCC3)cc2)cc1 (stereo not drawn) | 24.9% |
| N#C/C(=C\c1ccc(O)c(O)c1)C(=O)NCc1ccccc1 | -4.07% |
| C/C(=N\OC(=O)c1ccccc1)c1c(C)nc2cc(C)ccn12 | 5.99% |
| CCOc1ccc(-n2c(SCC(=O)NC3CCS(=O)(=O)C3)nnc2-c2cccnc2)cc1 (stereo not drawn) | 7.61% |
| C=CCNC(=O)c1ccccc1SCc1c(C)noc1C | 18% |
| N/C(=N\OC(=O)CCc1ccccc1)c1ccc(Cl)cc1 | 65.2% (active) |
| CC(=O)Nc1ccc(Sc2ccccc2C(=O)N2CCCC2)cn1 | 7.35% |
| FC(F)(F)Oc1ccc(NC(=S)NCc2ccccc2)cc1 | 41.8% (active) |
| CCCc1[nH]nc2c1C(c1ccc(OC)c(Cn3nc(C)c(Br)c3C)c1)C(C#N)=C(N)O2 (stereo not drawn) | 11.3% |
| CCC1CCCCN1S(=O)(=O)Cc1ccccc1Cl (stereo not drawn) | 25.3% |

| SMILES | inhibition |
| --- | --- |
| O=C(Nc1cccc(F)c1)NC1CCCCCCC1 | 45.3% (active) |
| CCOc1ccc(NC(=O)CN(C)C(=O)c2c(C)noc2C)cc1OCC | -5.08% |
| COc1cc(N2C(=O)CC3(CCCC3)CC2=O)cc(OC)c1OC | 11.2% |
| O=C(NC(=S)Nc1ccccc1N1CCCCC1)c1ccc(F)cc1 | 32.4% |
| CCOc1cccc(-c2nn3c(-c4ccccn4)nnc3s2)c1 | 42% (active) |
| CCC(C)[C@@H](C(=O)N1CCNCC1)n1cc(CCCCN)nn1 (stereo partly drawn) | -13.3% |
| C[n+]1ccccc1C1CCCC/C1=N\Nc1ccc([N+](=O)[O-])cc1[N+](=O)[O-] (stereo not drawn) | 28% |
| O=C(Nc1ccccc1)/C(=C\c1ccco1)NC(=O)c1ccco1 | 23.3% |
| O=C(Nc1cccc2cccnc12)c1cccc(Cl)c1 | 20.4% |
| CS(=O)(=O)n1nc(-c2ccco2)nc1N | 3.68% |
| CN(C)CCCN(C(=O)c1ccc(S(=O)(=O)N2CCCc3ccccc32)cc1)c1nc2ccc(F)cc2s1 | 52.8% (active) |
| O=C1CSC(=S)N1c1ccc(Cl)c(Cl)c1 | 42% (active) |
| Cc1cccc([C@@H]2[C@@H]3C(=O)N(C)C(=O)[C@@H]3[C@@H]3C(=O)Nc4ccccc4C(=O)N23)c1 | 5.99% |
| CCOc1ccc(C(CC(=O)O)NC(=O)Cc2ccccc2)cc1OC (stereo not drawn) | -13.2% |
| COc1ccc(/C=C/C(=O)Nc2c(C)nn(C)c2C)cc1COc1ccc(Br)cc1 | 29.4% |
| COc1ccc(N(CC(=O)Nc2cc(OC)ccc2OC)S(=O)(=O)c2c(C)noc2C)cc1 | 29.9% |
| COc1ccc2c(c1)O/C(=C\c1ccccc1O)C2=O | 18% |
| c1ccc(Cc2ccc(OCCn3ccnc3)cc2)cc1 | -1.87% |
| Cc1cccc(NC(=S)Nc2ccc(Cl)c(Cl)c2)c1 | 49.9% (active) |
| Cc1ccc(S(=O)(=O)/N=C(/Nc2ccccn2)c2ccc(Cl)cc2)cc1 | 19.5% |
| CC1=C(C(=O)OCc2ccccc2)C(c2ccco2)n2ncnc2N1 (stereo not drawn) | 20.9% |
| O=C(CN1CCN(c2ncc(C(F)(F)F)cc2Cl)CC1)Nc1ccc2c(c1)OCO2 | 28.8% |
| O=C(NCc1ccccc1Cl)C1CCC(CNc2c(N3CCCCC3)c(=O)c2=O)CC1 (stereo not drawn) | -8.66% |
| CC(=O)Oc1ccc2c(c1)C(=O)c1ccccc1C2=O | 52.2% (active) |

| SMILES | inhibition |
| --- | --- |
| Cc1csc(NC(=O)C2=COCCO2)n1 | 6.44% |
| CCC(=O)Nc1ccc(S(=O)(=O)Nc2c(NC)c3ccccc3oc2=O)cc1 | 27% |
| Oc1c(C(c2ccccn2)N2CCOCC2)ccc2cccnc12 (stereo not drawn) | 43.7% (active) |
| CC(C)OC(=O)c1sc2nc3c(cc2c1N)C(=O)CCC3 | -8.03% |
| CC1CCCCN1C(=S)NCc1ccccc1 (stereo not drawn) | -0.074% |
| Cc1[nH]c2ccccc2c1C(=O)C(C)Sc1nnc(C2CC2)o1 (stereo not drawn) | -11.7% |
| O=S(=O)(c1ccc(F)cc1)n1ccc(-c2cnc(-c3ccccc3)s2)n1 | 24.1% |
| COc1ccc(OC)c(S(=O)(=O)n2c([N+](=O)[O-])cnc2C)c1 | 13.3% |
| Cn1sc(=O)c2cc(S(=O)(=O)NC3CC3)ccc21 | 22.8% |
| O=C(NCCc1ccco1)c1nn(Cc2ccccc2)c(=O)c2ccccc12 | 14.5% |
| COc1cccc(CNc2nc3nc4c(c(=O)n3[nH]2)CCC4)c1 | -3.51% |
| CN(C)CCNc1ccc(-c2n[nH]c(=O)c3ccccc23)cc1[N+](=O)[O-] | 1.37% |
| Cc1ccc(S(=O)(=O)N2CCN=C2SCc2c(F)cccc2Cl)cc1 | -8.21% |
| CCOC(=O)C(=CNc1cccc(C)n1)C(=O)OCC | -6.8% |
| Cn1nc(C(C)(C)C)c([N+](=O)[O-])c1C(N)=O | -18.4% |
| Cc1ccc(S(=O)(=O)Nc2ccc3ncccc3c2)cc1 | 18.6% |
| O=C(O)C1C2C=CC(C2)C1C(=O)NCc1ccccc1 (stereo not drawn) | -21.1% |
| COc1cc(C(=O)N(C)Cc2cccc(OC)c2OC)ccc1OCC(=O)Nc1cccc(C(F)(F)F)c1 | 20.8% |
| Nc1cc(OC(=O)c2ccccc2Br)nn1S(=O)(=O)c1ccccc1 | 57.5% (active) |
| CCc1nc2sc(C(=O)O)c(N)c2c2c1CCCC2 | -71.8% |
| C[C@@H](C(=O)N1CCNCC1)n1cc(CCC(=O)O)nn1 | -7.39% |
